# Sm TGR inh: S. mansoni TGR enzyme inhibition; Q962Y6; purified TGR, DTNB reduction, TNB absorbance 405 nm; Potency, µM (top dose mostly 114 µM), for inactives: at the top dose activity change, negative = inhibition, usual class: inhibitors; 360,000 tested, 3% active; AID 485364; further: potency means the concentration at half of the fitted maximal effect; nearly all actives have a fitted effect of over 60% in size
#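 First, TGR (20 nM dispensed) and NADPH were mixed with compound. Second, a 15 min room-temperature incubation followed. Third, further NADPH and then DTNB were added to start the reaction. Finally, TNB absorbance was monitored kinetically.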
# HCMV inh: human cytomegalovirus inhibition | HFF cells, HCMV-luciferase reporter, 72 h; hits give low values | activity change, negative = inhibition, % at 57.5 µM | 410,000 tested, 4.5% active | AID 1259415; in the data active means activity change below about -60%; inconclusive means no clear call, values can overlap the other calls; inactive means above about -39%
#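 Two compound doses tested in HFFs infected with HCMV-luciferase, MOI 1 PFU/cell, 72 h at 37C. Lysate luminescence read with OneGlo; data normalized against buffer-only and 10uM Salinomycin inhibitor controls.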
# FBPA Giardia inh: blocks Giardia fructose-bisphosphate aldolase activity; purified Giardia FBPA; Potency, µM (series often up to 59.6 µM), for the others: at the top dose activity, negative = inhibition, hits mostly inhibitors; 290,000 tested, 0.71% active; AID 2451; further: potency means the concentration at half of the fitted maximal effect; nearly all actives have a fitted effect of over 55% in size
# Target sequence (A8B2U2 whole entry, looked up): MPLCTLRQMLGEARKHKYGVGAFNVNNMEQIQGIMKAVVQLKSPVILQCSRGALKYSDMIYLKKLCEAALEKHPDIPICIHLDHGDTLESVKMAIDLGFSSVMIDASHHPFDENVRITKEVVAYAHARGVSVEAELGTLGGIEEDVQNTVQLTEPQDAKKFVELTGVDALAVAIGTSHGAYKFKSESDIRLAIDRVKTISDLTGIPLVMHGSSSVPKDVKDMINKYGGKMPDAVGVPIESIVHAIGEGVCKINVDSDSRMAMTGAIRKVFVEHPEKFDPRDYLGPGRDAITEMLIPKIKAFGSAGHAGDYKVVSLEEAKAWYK
#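 40 nM FBPA preincubated 10 min at RT with compound (up to 57.5 uM final), then substrate plus GAPDH/TPI/NAD/arsenate coupling and diaphorase/resazurin added. Fluorescence read after 20 min at RT, 525/598 nm.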
# Pf growth 48h: inhibits P. falciparum growth in the first generation, 48 h; 310,000 tested, 5.9% active; P. falciparum luciferase growth in erythrocytes, 48 h; Potency, µM (highest dose often 28.7 µM), for the others: at the top dose activity change, negative = inhibition, usual class: inhibitors; further: potency means the concentration at half of the fitted maximal effect
#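 Luciferase-expressing P. falciparum in infected erythrocytes (2% hematocrit, 0.1% parasitemia final) in RPMI 1640/0.5% Albumax were exposed to compound for 48 hours at 37 C, 5% CO2; growth read as luminescence.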
# Pf growth 96h: inhibits malaria parasite growth, 96 h; P. falciparum luciferase reporter growth, 96 h; Potency, µM (doses to about 28.7 µM), for the others: top-dose activity change, negative = inhibition, actives largely listed as inhibitors; 320,000 tested, 6.9% active; further: potency means the concentration at half of the fitted maximal effect
#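 Compounds incubated with erythrocytes infected by luciferase-expressing P. falciparum (2% hematocrit, 0.05% parasitemia final) for 96 hours, 37 C in 5% CO2. Growth inhibition scored as decreased luciferase luminescence.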
# * marks the source's active call; other numbers are inactive results; ? = inconclusive; nt = no result given; [ ] = dose if it differs, or a comment. Rows were chosen to be rich in hits. Some 14% of all compounds tested hit in one or more screens of this group. Unless noted, the call rests on the fitted dose curve; in most records, active means well fitted curve in the direction sought with a large enough effect; inconclusive means small, poorly fitted or top-dose-only effect, or another doubt; inactive means no such curve, though single readings can be large; an effect the other way counts as inactive or inconclusive. On the % scale 0 is the no-effect control and ±100 the full control effect.
SMILES,Sm TGR inh,HCMV inh,FBPA Giardia inh,Pf growth 48h,Pf growth 96h
CCN(CC(=O)Nc1ccc(NC(C)=O)cc1)C(=O)c1oc2c(ccc3ccccc32)c1C,4%,-74*,nt,?,12µM*
O=C(Nc1ccc(N2CCCCC2)cc1)c1ccc([N+](=O)[O-])o1,-27%,-96*,2%,-23%,?
CCOC(=O)C1CCN(C2CCN(C(=O)c3oc4c(C)c(C)ccc4c3C)CC2)CC1,-21%,78,nt,13µM*,-15%
CCCCN(C(=O)C1=NN(c2ccccc2)C(=O)CC1)c1c(N)n(CC(C)C)c(=O)[nH]c1=O,8%,64,nt,6%,-7%
Cc1ccc(CNC(=O)CNS(=O)(=O)c2cccs2)cc1,-1%,23,nt,nt,nt
COc1ccc(C(=O)N/N=C/c2ccc(N3CCOCC3)o2)cc1OC,7.9µM*,-39,?,3%,-1%
COc1ccc(NC(=O)CN2C(=O)CSc3ccc(S(=O)(=O)N(C)C)cc32)cc1OC,16%,23,nt,nt,nt
COC/C=C/C1=CC2=CC(=O)C(C)(OC(=O)CCc3ccccc3)C(=O)C2=CO1 (stereo not given),nt,nt,-7%,nt,nt
C=CCn1c2ccccc2c2nnc(SCCCn3c(=O)[nH]c4ccccc43)nc21,-1%,51,7%,13µM*,-11%
COC(=O)c1ccc(OCC(O)CN2CCc3cc(OC)c(OC)cc3C2c2ccccc2)cc1 (stereo not given),-7%,-25,-3%,?,10µM*
Cc1ccccc1N(C(=O)Cc1ccsc1)C(C(=O)NC1CCCCC1)c1ccc(F)cc1 (stereo not given),54%,-18,4%,1%,?
O=S(=O)(c1ccc(F)cc1)N1CCN(c2ccccn2)CC1,-9%,-31,8%,7%,0%
COc1ccc(NC(=O)C(C)(C)n2cc(NC(=O)c3ccc4ccccc4n3)cn2)cc1,nt,67,nt,nt,nt
CCNc1ncc2nc(-c3ccc(F)cc3)c(=O)n(-c3ccccc3)c2n1,nt,nt,5%,nt,nt
CCCCC/C=C\C/C=C\CCCCCCCC(=O)NC(C)C(=O)O (stereo not given),nt,nt,4%,nt,nt
COc1ccc(Nc2nc(N3CCCC3)nc(N3CCCC3)n2)c(OC)c1,-23%,-92*,3%,nt,38%
CCOC(=O)CSc1n[nH]c(NC(=O)NC(C)C)n1,1%,-24,1%,3%,9%
S=C(Nc1ccc(-c2nc3ccccc3[nH]2)cc1)Nc1cccnc1,11µM*,-22,-4%,?,-55%
COc1ccccc1C1=Nn2c(nnc2-c2cccc(OC)c2OC)SC1,nt,nt,-7%,nt,nt
O=C(Nc1ccc(N2CCN(Cc3ccccc3F)CC2)cc1)c1ccc([N+](=O)[O-])o1,-2%,-100*,nt,1.9µM*,?
Cc1cc(C)cc(NC(=O)c2oc3ccc4c(c3c2C)C(=O)CC(C)(C)O4)c1,1%,-105*,nt,nt,nt
Cc1ccc(NC(=O)CSc2cc(=O)n(C)c3ccc(Cl)cc23)c(Br)c1,3%,9,nt,nt,nt
CCCCSC(=S)NC1CCS(=O)(=O)C1 (stereo not given),-2%,-84*,1%,?,14%
O=S(=O)(c1ccc(N2CCC(c3ccc(Cl)cc3)=N2)cc1)N(CCO)CCO,?,-27,-1%,nt,-61%
CC(/C=C1\SC(=S)N(c2ccc(C(=O)O)cc2)C1=O)=C\c1ccccc1,-19%,-23,5%,4.7µM*,?
Nc1nc(Nc2ccccc2)nc(NC2CCCCC2)c1[N+](=O)[O-],6%,-79*,-4%,?,13µM*
